Test results taken from patent US20040191812, “Target-dependent transcription using deletion mutants of N4 RNA polymerase” (published 2004).

Assays:
[1] = target: T1, N4 mini-vRNAP (His-tagged) (Bacteriophage N4, UniProt Q859P9 SEQ:34-1143); assay: filter; two orders of magnitude reduction; conditions: tags: N-terminal hexahistidine (pBAD); label: 32P end-label; hairpin, 8 bp stem; ssDNA; [none]
T1 chain: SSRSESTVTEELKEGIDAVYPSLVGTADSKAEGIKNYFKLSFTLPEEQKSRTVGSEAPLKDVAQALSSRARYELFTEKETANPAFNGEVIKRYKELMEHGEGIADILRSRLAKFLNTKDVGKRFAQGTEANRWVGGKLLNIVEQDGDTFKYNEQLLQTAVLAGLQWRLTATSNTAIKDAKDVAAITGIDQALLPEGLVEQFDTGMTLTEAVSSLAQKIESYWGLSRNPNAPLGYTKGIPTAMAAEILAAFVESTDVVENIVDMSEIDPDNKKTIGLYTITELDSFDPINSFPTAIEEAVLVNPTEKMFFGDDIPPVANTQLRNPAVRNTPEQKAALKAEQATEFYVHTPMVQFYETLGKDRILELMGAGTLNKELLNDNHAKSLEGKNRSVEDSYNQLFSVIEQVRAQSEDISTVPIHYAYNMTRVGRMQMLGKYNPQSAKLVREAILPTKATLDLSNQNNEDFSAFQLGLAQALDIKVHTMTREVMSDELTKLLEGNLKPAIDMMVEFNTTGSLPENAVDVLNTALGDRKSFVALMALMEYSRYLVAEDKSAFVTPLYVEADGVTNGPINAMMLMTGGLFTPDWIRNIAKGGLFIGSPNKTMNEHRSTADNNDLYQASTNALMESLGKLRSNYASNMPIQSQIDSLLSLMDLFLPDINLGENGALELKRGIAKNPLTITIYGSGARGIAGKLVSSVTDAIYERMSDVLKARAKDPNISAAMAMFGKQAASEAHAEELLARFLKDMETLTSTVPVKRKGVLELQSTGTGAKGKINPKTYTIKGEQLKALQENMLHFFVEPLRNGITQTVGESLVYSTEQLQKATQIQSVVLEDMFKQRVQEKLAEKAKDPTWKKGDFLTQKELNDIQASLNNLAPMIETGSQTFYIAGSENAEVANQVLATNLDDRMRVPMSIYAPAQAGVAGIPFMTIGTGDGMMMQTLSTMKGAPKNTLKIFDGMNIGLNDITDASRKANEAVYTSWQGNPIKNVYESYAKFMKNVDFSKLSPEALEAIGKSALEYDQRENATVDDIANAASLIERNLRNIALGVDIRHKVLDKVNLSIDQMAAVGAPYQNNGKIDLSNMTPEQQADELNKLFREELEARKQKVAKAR

[2] = target: T1, N4 mini-vRNAP (His-tagged); assay: filter; further one order of magnitude reduction; conditions: tags: N-terminal hexahistidine (pBAD); label: 32P end-label; hairpin; ssDNA; [none]

| Sequence | binding signal [1] | binding signal [2] |
| --- | --- | --- |
| TCCAAAAGAAGCGGAGCTTCTTT | ~100 fold lower affinity than wild type |  |
| TCCAAAAGAAGCGGAGCTTCTTTTG |  | ~1000 fold lower affinity than wild type |
